Source: PubChem BioAssay (NCI)
About 79,000 compounds went through this panel and 15% of them were active in at least one assay; those are over-represented in the sample as a whole. A number with no mark means an inactive call. The source made the active and inactive calls. Cut-off read from the data, not from the text of the source: active = growth inhibition above about 70%; inactive = the rest.

What was measured:
[1] = NCI Yeast Anticancer Drug Screen. Data for the rad50 strain (AID 155);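 note: 0% = growth of vehicle-only cultures of the same strain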; conditions: S. cerevisiae rad50 strain growth inhibition, stronger effect = higher value
In short: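 A DNA repair-deficient yeast mutant serves as the test organism; compound-induced growth inhibition is calculated against vehicle-treated cells.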

[2] = NCI Yeast Anticancer Drug Screen. Data for the mec2-1 strain (AID 157); conditions: S. cerevisiae mec2-1 strain, stronger effect = higher value
In short: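 Each compound was tested on mec2-1 yeast, a strain altered in DNA damage repair or cell cycle control. Growth inhibition is reported relative to vehicle.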

[3] = NCI Yeast Anticancer Drug Screen. Data for the sgs1 mgt1 strain (AID 161);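 note: 0% = growth of cultures given vehicle only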; conditions: S. cerevisiae sgs1 mgt1 strain, stronger effect = higher value
In short: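 Test agents were incubated with a DNA-repair-mutant yeast strain. Growth was then read and compared against vehicle-treated controls.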

[4] = NCI Yeast Anticancer Drug Screen. Data for the cln2 rad14 strain (AID 165);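 note: 0% = growth equal to vehicle treated cultures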; conditions: S. cerevisiae cln2 rad14 strain, stronger effect = higher value
In short: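 Test compounds were added to cln2 rad14 yeast cultures; inhibition of growth was then determined by comparison with vehicle treatment.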

[5] = NCI Yeast Anticancer Drug Screen. Data for the bub3 strain (AID 167); conditions: S. cerevisiae bub3 mutant strain, stronger effect = higher value
In short: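 Inhibition values come from growth of compound-treated mutant yeast normalised to vehicle-treated controls.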

[6] = NCI Yeast Anticancer Drug Screen. Data for the mlh1 rad18 strain (AID 175); conditions: S. cerevisiae mlh1 rad18 strain growth inhibition, stronger effect = higher value
In short: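 Inhibition values reflect reduced growth of mutant yeast versus vehicle-treated controls following compound exposure; the mutations affect DNA damage repair.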

[7] = at 5.0 µM (retest, dose inferred, filed as 0.5)
[8] = at 50.0 µM (retest, dose inferred, filed as 5.0)

Row | SMILES | growth inhibition [1, 7] | growth inhibition [1, 8] | growth inhibition ([1]; at 50.0 µM) | growth inhibition [2, 7] | growth inhibition [2, 8] | growth inhibition ([2]; at 50.0 µM) | growth inhibition [3, 7] | growth inhibition [3, 8] | growth inhibition ([3]; at 50.0 µM) | growth inhibition [4, 7] | growth inhibition [4, 8] | growth inhibition ([4]; at 50.0 µM) | growth inhibition [5, 7] | growth inhibition [5, 8] | growth inhibition ([5]; at 50.0 µM) | growth inhibition [6, 7] | growth inhibition [6, 8] | growth inhibition ([6]; at 50.0 µM)
1 | CCN(CC)CCC(=O)c1ccc(Oc2ccc(C)cc2)cc1 | 13% | 71% (active) | 29.9% | 6% | 36% | 40.2% | 24% | 75% (active) | 58% | 15% | 93% (active) | 24.9% | 18% | 89% (active) | 67% | 22% | 81% (active) | 53.1%
2 | CCc1cccc(C)c1N1C(=O)C(=O)C(c2nc3ccccc3o2)/C(=N\NS(=O)(=O)c2ccc(C)cc2)C1=O (configuration not stated) | 7% | 0% | -6.6% | 15% | 34% | 14.2% | 6% | 2% | 4.4% | 8% | -2% | 36% | 8% | 14% | 6.6% | 5% | 15% | 0.25%
3 | O=C(NCCCl)Nc1c2ccccc2nc2ccccc12 | 15% | 65% | 72% (active) | 8% | 39% | 41% | 4% | 23% | 24.5% | 16% | 23% | 31.4% | -1% | 19% | 34.9% | 9% | 41% | 37%
4 | Nc1ccccc1Sc1ccc(C(F)(F)F)cc1[N+](=O)[O-] | -1% | 23% | 99.1% (active) | 2% | 30% | 99% (active) | 0% | 23% | 99.2% (active) | -2% | 22% | 94.7% (active) | 6% | 26% | 98.7% (active) | -1% | 19% | 98.9% (active)
5 | Cc1cc(N(CCCCl)CCCCl)ccc1C=Nc1cccc(Cl)c1 | -7% | 40% | 79% (active) | -7% | 12% | 32.8% | -4% | 65% | 80.7% (active) | 3% | -2% | -21.6% | -1% | 59% | 61% | -10% | 23% | 68.2%
6 | COc1cccc(/C=C2\CCCc3ccccc3C2=O)c1 | 1% | 20% | 52.4% | 7% | 45% | 22.3% | 14% | 67% | 80.3% (active) | -7% | 6% | 26.6% | 72% (active) | 87% (active) | 74.4% (active) | 10% | 60% | 63.6%
7 | CC(=O)C(C=O)C(C)=O.CC(=O)CC(C)=O.CC(=O)CC(C)=O.[Ru] | 4% | 59% | 36.9% | 60% | 98% (active) | 97.9% (active) | 16% | 61% | 50.5% | 0% | 44% | 36% | -7% | 33% | -1.3% | 11% | 66% | 52.8%
8 | O=C(CC(c1ccccc1)c1ccccc1)NCCCCN1CCCCCCC1 | 27% | 89% (active) | 12% | 19% | 96% (active) | -9% | 25% | 94% (active) | 22.9% | 2% | 90% (active) | 89.7% (active) | 5% | 93% (active) | 26.4% | 16% | 93% (active) | 19.4%
9 | CCCCCCCCCCCCC1N=C(N)N2CCCC2=C1C(=O)OC (configuration not stated) | 82% (active) | 99% (active) | 89.2% (active) | 99% (active) | 99% (active) | 91.5% (active) | 69% | 99% (active) | 87.4% (active) | 100% (active) | 99% (active) | 90.5% (active) | 99% (active) | 99% (active) | 90.4% (active) | 99% (active) | 99% (active) | 84.7% (active)
